Test [1] addresses T1, Ephrin type-B receptor 1 (Homo sapiens) (UniProt P54762).
T1 sequence (whole entry): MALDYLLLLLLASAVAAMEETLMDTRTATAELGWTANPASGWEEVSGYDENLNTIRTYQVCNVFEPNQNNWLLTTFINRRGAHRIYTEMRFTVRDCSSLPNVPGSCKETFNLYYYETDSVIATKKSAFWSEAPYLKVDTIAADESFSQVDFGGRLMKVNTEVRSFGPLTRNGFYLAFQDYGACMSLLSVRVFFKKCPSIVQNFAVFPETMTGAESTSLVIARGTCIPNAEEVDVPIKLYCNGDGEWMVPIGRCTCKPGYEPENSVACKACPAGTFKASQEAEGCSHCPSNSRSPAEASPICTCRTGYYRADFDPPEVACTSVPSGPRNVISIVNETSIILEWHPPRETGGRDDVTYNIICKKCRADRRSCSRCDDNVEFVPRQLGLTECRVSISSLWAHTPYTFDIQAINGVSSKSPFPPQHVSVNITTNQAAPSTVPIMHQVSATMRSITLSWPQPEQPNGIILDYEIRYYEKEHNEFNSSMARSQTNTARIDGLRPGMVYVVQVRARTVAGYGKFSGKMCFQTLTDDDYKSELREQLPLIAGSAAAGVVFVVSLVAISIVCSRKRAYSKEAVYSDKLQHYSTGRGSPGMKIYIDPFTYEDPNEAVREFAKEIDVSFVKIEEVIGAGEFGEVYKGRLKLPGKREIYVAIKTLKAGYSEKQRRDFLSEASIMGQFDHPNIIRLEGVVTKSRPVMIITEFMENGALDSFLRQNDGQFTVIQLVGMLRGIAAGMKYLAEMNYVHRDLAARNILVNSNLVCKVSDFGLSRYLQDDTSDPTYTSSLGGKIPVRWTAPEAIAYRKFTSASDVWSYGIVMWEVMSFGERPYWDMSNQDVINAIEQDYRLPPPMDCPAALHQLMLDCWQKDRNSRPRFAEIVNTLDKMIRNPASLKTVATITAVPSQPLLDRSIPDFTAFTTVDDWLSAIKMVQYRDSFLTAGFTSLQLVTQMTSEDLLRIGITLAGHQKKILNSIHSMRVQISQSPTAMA
The note with it: at 10 µM.

Test [2] addresses T2, Ephrin type-B receptor 2 (Homo sapiens) (UniProt P29323).
T2 sequence (whole entry): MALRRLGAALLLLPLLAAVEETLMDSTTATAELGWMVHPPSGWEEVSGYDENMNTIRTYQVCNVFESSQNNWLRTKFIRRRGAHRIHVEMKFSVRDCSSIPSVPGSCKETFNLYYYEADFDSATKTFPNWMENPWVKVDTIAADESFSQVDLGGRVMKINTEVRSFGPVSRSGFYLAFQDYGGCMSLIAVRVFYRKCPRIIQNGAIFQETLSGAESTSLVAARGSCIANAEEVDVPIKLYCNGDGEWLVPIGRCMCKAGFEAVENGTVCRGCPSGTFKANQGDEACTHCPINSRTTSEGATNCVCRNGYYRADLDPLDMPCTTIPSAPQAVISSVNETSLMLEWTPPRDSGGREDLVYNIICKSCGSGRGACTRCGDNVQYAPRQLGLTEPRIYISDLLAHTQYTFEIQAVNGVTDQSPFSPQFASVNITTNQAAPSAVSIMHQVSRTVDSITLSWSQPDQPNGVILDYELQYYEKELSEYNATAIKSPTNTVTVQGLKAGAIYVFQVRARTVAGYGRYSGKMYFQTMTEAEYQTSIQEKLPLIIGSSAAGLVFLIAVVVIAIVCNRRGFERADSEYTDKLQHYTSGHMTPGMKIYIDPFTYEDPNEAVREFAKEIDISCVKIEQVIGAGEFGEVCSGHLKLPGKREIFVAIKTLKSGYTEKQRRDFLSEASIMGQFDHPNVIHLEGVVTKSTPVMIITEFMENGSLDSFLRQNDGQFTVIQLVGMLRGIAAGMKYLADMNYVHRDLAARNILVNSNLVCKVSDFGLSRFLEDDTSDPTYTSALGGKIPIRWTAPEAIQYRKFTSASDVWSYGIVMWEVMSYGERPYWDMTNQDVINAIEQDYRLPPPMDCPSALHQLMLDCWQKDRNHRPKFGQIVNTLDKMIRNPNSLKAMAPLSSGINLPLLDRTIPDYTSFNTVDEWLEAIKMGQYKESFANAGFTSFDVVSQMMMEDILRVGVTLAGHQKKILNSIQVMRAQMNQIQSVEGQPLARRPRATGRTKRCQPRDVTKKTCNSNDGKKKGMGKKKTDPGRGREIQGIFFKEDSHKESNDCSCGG
The settings on record: at 1 µM.

In test [3] the target is T2, Ephrin type-B receptor 2 (Homo sapiens). The settings on record: at 10 µM.
Test [4] addresses T3, Ephrin type-B receptor 3 (Homo sapiens) (UniProt P54753).
T3 sequence (whole entry): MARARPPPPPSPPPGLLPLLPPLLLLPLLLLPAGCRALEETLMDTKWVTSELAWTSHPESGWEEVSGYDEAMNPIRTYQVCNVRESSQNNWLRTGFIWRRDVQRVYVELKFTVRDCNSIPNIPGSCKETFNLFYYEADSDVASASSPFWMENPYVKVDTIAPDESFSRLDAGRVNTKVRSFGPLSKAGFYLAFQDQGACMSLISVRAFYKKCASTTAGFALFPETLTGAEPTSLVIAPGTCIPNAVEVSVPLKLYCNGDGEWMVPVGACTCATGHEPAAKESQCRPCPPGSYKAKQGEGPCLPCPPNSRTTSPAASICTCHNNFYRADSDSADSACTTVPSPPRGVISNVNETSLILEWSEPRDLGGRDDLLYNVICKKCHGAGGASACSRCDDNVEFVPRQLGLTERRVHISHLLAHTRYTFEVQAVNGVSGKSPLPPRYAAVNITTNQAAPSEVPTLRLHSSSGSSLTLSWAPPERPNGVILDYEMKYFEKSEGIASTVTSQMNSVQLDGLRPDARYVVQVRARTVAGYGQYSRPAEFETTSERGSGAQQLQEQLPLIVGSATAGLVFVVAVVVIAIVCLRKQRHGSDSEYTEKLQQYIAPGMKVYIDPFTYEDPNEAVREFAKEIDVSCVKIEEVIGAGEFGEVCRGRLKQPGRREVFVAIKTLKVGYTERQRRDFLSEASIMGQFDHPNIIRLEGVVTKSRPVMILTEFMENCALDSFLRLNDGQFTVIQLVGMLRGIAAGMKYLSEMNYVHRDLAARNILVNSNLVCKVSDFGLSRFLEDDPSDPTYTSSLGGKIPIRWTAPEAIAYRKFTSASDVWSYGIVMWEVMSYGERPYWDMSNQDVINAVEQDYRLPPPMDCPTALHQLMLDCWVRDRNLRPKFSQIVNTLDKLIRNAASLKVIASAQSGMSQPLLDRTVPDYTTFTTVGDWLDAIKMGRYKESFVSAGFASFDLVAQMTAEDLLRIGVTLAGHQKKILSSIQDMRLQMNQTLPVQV
The settings on record: at 1 µM.

Test [5] deals with T3, Ephrin type-B receptor 3 (Homo sapiens). The note with it: at 10 µM.
Test [6] deals with T4, Ephrin type-B receptor 4 (Homo sapiens) (UniProt P54760).
T4 sequence (whole entry): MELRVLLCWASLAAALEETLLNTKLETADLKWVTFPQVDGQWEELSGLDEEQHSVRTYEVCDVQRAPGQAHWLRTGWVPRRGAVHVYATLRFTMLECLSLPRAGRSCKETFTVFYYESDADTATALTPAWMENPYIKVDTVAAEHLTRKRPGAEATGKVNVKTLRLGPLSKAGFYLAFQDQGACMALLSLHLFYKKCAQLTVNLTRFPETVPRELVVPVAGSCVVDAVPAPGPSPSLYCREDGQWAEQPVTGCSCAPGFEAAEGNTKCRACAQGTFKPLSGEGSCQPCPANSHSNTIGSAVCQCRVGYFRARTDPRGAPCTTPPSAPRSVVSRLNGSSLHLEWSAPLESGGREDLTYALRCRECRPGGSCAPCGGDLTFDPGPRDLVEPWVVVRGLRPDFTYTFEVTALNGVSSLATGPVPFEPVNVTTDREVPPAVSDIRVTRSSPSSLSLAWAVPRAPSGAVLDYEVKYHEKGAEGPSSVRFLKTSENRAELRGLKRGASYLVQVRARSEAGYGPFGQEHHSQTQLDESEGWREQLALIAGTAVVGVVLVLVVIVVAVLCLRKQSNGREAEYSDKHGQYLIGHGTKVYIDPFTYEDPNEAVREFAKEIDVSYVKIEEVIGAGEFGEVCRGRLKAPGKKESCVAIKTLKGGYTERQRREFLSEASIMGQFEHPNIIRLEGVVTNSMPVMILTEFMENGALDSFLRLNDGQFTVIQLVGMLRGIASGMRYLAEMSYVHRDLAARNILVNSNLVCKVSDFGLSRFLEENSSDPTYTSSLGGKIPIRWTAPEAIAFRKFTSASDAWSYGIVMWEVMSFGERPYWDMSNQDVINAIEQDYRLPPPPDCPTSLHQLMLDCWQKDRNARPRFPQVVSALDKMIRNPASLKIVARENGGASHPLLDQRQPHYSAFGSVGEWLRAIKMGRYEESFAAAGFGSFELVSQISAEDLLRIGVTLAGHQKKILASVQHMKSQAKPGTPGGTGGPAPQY
The note with it: at 1 µM.

The target in test [7] is T4, Ephrin type-B receptor 4 (Homo sapiens). The note with it: at 10 µM.
Test [8] deals with Receptor tyrosine-protein kinase erbB-4 (Homo sapiens) (UniProt Q15303). The settings on record: at 1 µM.
Receptor tyrosine-protein kinase erbB-4 (Homo sapiens), sequence (Q15303 whole entry): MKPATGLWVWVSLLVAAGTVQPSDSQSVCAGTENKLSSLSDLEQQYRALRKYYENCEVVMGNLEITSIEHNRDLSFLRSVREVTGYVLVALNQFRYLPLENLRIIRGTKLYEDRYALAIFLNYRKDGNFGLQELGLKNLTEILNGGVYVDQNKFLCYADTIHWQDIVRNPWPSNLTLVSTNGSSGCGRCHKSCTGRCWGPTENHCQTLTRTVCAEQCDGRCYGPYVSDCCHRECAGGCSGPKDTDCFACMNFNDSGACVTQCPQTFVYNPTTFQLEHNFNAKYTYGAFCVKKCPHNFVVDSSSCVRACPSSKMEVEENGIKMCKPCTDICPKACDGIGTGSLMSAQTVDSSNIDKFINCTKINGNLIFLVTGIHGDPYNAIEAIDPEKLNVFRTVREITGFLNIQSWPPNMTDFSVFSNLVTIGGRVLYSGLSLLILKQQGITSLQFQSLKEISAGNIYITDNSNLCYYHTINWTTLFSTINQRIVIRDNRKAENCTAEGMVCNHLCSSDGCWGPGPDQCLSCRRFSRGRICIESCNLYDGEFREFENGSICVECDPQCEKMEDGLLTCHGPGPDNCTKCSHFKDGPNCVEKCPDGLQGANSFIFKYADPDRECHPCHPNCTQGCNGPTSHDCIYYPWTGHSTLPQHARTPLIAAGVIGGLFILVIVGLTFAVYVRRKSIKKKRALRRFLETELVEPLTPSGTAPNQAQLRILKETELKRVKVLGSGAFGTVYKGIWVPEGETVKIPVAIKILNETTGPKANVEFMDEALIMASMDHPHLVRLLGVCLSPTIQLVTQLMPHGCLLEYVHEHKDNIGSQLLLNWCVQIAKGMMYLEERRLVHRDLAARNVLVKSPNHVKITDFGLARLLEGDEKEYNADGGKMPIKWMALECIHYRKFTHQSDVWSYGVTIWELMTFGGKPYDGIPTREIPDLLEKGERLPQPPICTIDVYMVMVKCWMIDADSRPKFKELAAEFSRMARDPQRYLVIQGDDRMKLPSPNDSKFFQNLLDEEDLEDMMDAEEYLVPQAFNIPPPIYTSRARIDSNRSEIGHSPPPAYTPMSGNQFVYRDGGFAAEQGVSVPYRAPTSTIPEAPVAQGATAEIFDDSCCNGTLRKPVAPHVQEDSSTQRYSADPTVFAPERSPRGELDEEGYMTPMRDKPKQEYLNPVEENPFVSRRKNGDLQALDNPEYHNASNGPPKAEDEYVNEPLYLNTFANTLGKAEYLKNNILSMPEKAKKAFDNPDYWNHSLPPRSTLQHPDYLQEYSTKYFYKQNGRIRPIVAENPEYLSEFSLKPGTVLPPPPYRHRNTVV
Test [9] has the same target. The settings on record: at 10 µM.
The target in test [10] is Focal adhesion kinase 1 (Homo sapiens) (UniProt Q05397). The note with it: at 1 µM.
Focal adhesion kinase 1 (Homo sapiens), sequence (Q05397 2-1052 limits assumed): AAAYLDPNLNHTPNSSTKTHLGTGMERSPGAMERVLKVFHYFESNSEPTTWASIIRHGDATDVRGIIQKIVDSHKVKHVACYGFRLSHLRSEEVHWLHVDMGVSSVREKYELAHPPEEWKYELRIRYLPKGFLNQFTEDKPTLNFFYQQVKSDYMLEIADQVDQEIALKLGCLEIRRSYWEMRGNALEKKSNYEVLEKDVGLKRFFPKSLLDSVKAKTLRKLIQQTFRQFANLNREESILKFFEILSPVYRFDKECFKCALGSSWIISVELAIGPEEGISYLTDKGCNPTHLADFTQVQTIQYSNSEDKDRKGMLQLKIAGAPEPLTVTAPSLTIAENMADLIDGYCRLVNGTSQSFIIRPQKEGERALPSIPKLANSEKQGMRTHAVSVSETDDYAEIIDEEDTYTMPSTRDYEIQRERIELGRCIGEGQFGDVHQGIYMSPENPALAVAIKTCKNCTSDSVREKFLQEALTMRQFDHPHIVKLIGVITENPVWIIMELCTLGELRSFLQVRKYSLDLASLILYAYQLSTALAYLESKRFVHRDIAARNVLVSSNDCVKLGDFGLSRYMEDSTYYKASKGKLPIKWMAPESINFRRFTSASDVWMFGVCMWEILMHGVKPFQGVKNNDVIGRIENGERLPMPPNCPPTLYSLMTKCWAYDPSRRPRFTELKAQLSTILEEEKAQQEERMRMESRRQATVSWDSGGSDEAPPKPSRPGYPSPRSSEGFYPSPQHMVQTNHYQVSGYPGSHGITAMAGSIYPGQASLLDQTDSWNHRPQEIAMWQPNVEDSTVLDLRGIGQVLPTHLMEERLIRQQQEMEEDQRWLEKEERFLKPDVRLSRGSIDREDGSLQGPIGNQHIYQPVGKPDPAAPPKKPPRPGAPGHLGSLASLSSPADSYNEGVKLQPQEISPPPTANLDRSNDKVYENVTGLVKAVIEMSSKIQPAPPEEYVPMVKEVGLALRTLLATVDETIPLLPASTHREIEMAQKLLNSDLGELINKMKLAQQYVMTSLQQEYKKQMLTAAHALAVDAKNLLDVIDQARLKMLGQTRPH

Drawing on ChEMBL document CHEMBL2218924, “A broad activity screen in support of a chemogenomic map for kinase signalling research and drug discovery” (Biochem J, 2013), this text covers residual activity for one compound.

Structures are written as SMILES.

As usually defined, the residual activity is the signal under treatment as a percentage of the control signal. In the case of `NC(=O)Nc1sc(-c2ccc(F)cc2)cc1C(N)=O`, the residual activity is 0% in test [1]; 93% in test [2]; 19% in test [3]; 117% (inactive) in [4]; 117% in [5]; 49% in test [6]. The residual activity worked out at 6% in test [7], 91% in test [8], 59% in test [9] and 68% in test [10].
